Assay outcomes from PubChem.
Shown are actives, neighbours in structure and some others; about 11% of the full set was active somewhere.
BAZ2B block: qHTS Assay for Inhibitors of BAZ2B. actives 4.4% (n = 360,000). Potency, µM (titrated, usually from 114 µM), without a hit: at the highest dose activity change, negative = inhibition, most hits filed as inhibitors. AlphaScreen BAZ2B-H3K14Ac peptide displacement; note: % is set by controls: 0 for no effect and ±100 for the full control effect; nearly all actives have a fitted effect of over 60% in size
Target sequence (Q9UIF8 whole entry, looked up): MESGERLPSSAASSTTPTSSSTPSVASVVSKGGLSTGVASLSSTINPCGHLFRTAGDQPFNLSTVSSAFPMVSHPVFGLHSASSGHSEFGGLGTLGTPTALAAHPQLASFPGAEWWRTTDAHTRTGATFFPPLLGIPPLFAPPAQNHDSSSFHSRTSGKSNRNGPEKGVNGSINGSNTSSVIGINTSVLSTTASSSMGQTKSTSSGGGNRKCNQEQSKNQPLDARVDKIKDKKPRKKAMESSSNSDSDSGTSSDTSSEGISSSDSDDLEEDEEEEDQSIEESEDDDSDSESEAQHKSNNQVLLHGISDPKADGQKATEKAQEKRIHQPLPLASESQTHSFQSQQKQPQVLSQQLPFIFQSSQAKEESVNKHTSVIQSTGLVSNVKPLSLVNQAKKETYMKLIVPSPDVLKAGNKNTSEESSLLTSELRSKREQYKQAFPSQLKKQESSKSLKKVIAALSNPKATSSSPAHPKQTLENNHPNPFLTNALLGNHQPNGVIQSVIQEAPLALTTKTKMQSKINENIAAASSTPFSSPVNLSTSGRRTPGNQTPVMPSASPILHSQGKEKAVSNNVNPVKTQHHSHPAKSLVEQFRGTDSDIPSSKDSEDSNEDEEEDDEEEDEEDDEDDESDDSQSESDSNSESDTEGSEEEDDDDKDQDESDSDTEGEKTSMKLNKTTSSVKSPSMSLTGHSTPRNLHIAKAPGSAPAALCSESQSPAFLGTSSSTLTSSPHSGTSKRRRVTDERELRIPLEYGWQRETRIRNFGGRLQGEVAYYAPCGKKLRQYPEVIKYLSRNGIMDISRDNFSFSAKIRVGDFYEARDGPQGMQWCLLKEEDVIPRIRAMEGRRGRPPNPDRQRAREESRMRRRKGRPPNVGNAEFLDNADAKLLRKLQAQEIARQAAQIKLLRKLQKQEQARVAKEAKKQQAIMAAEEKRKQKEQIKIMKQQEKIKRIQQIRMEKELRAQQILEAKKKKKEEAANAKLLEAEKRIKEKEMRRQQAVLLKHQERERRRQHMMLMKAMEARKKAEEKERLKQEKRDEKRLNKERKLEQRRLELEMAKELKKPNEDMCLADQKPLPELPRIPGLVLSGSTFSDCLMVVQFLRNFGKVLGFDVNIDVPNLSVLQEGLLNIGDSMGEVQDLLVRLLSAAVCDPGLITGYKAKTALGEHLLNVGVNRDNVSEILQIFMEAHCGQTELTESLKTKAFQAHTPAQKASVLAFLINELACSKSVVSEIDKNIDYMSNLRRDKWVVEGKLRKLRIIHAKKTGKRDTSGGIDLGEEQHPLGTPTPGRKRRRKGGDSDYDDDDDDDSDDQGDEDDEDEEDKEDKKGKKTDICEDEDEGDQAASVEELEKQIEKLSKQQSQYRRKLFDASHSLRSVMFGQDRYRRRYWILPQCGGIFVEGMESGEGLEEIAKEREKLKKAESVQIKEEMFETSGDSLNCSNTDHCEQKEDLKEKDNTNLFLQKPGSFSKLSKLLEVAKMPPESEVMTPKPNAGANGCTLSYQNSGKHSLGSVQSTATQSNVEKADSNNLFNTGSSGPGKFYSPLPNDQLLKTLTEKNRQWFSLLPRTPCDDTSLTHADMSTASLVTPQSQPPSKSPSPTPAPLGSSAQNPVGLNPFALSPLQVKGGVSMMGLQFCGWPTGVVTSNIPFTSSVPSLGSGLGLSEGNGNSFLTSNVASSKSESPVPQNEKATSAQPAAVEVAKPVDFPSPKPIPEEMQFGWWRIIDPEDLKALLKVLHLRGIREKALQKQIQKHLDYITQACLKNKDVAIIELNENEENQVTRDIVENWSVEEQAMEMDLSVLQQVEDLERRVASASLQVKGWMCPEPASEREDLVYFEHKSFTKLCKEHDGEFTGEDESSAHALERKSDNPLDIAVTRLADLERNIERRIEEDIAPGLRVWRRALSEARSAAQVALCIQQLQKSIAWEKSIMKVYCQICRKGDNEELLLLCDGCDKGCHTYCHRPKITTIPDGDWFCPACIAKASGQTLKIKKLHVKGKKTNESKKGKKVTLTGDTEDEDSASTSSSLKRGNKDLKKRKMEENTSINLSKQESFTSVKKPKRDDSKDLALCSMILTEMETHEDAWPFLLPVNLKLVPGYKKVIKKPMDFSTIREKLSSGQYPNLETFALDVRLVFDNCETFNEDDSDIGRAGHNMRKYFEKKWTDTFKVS
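AlphaScreen luminescence quantifies BAZ2B engagement of H3K14Ac peptide; the protein and biotinylated peptide are both at 50 nM final, buffer PBS pH 7.4 with 0.01% Tween-20, all steps at room temperature.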
JMJD2A Tudor: qHTS Assay for Inhibitors of JMJD2A-Tudor Domain. Lysine-specific demethylase 4A (Homo sapiens), O75164. AlphaScreen JMJD2A-Tudor / H3K4me3 peptide binding. Potency, µM (series often up to 114 µM), for inactives: at the highest dose activity change, negative = inhibition, actives largely listed as inhibitors. actives 4.4% (n = 390,000). AID 504339, 2011; note: % is set by controls: 0 for no effect and ±100 for the full control effect; nearly all actives have a fitted effect of over 50% in size
G9a inh: qHTS Assay for Inhibitors of Histone Lysine Methyltransferase G9a; Potency, µM (series often up to 102 µM), inactives show at the top dose activity, negative = inhibition, actives largely listed as inhibitors; actives 8.8% (n = 350,000); G9a H3K9 monomethylation, AlphaScreen, 2 h; Histone-lysine N-methyltransferase EHMT2 (Homo sapiens), Q96KQ7; note: % is set by controls: 0 for no effect and ±100 for the full control effect; nearly all actives have a fitted effect of over 75% in size
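Signal arises when biotinylated H3K9 peptide, once monomethylated, bridges streptavidin donor and antibody-captured acceptor beads. Enzyme at 20 nM was preincubated 15 min with test compounds; peptide 500 nM and SAM 20 uM then reacted for 2 h.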
HP1b binding inh: HTS for Inhibitors of HP1-beta Chromodomain Interactions with Methylated Histone Tails | AlphaScreen HP1-beta / biotin-H3K9me3 peptide binding | Potency, µM (series often up to 114 µM), inactives show at the top dose activity change, negative = inhibition, most hits filed as inhibitors | actives 0.56% (n = 390,000) | AID 540317, 2011; note: nearly all actives have a fitted effect of over 70% in size
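Compound inhibition of the preformed complex between 50 nM HP1-beta and 50 nM biotinylated H3K9me3 peptide was read by AlphaScreen. Buffer was PBS pH 7.4 with 0.01% Tween-20. Incubations ran 30 min at room temperature, with 10 ug/mL donor/acceptor beads.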
L3MBTL1 inh-1: qHTS Assay for the Inhibitors of L3MBTL1; actives 0.66% (n = 230,000); AlphaScreen L3MBTL1–H3K9me1 peptide binding; Potency, µM (top dose mostly 57.1 µM), for the others: at the top dose activity, negative = inhibition, most hits filed as inhibitors; AID 485360, 2010; note: % is set by controls: 0 for no effect and ±100 for the full control effect; nearly all actives have a fitted effect of over 60% in size
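Read-out is AlphaScreen signal from streptavidin donor and nickel chelate acceptor beads (10 ug/mL final each) bridging L3MBTL1 (50 nM) and biotinylated K9-monomethylated H3(1-15) peptide (75 nM), after 30 min compound exposure at room temperature.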
L3MBTL1 inh-2: qHTS Assay for the Inhibitors of L3MBTL1: Hit Validation; AID 540279, 2011; Potency, µM, hits mostly inhibitors; shares compounds with L3MBTL1 inh-1; L3MBTL1 methyl-lysine binding inhibition, biochemical qHTS; actives 91% (n = 500); note: nearly all actives have a fitted effect of over 70% in size
L3MBTL1 ctr: qHTS Assay for the Inhibitors of L3MBTL1: Hit Validationin AlphaScreen Counterscreen; AlphaScreen counterscreen, signal inhibition; AID 602224, 2012; 500 tested, under 10 active; shares compounds with L3MBTL1 inh-1; Potency, µM (titrated, usually from 57.1 µM), inactives show top-dose activity change, negative = inhibition, actives largely listed as inhibitors; note: 0% is about no effect
An asterisk follows results filed as active; [ ] = remark or other dose. Calls come from the whole dose curve; as a rule, active = well fitted curve in the direction sought with a large enough effect; inconclusive = small, poorly fitted or top-dose-only effect, or another doubt; inactive = no such curve, though single readings can be large; an effect the other way counts as inactive or inconclusive. Potency is the fitted concentration of half-maximal effect.

`Cc1nc(N)sc1-c1csc(Nc2cccc(C(=O)O)c2)n1` gave BAZ2B block 50µM*, JMJD2A Tudor inconclusive, G9a inh 45µM*, HP1b binding inh -1%, L3MBTL1 inh-1 22µM*, L3MBTL1 inh-2 21* and L3MBTL1 ctr 4%.
O=C(c1c2c(nc3ccccc13)C(=O)N(C1CCCCC1)C2)N1CCN(c2ccc(F)cc2)CC1 was read as BAZ2B block -26%, JMJD2A Tudor -29%, G9a inh -4%[59 µM] and HP1b binding inh 15%.
Screening COc1ccccc1OCCSc1nc2ccccc2n1CCC(=O)O returned BAZ2B block -2%, JMJD2A Tudor -12%, HP1b binding inh 19% and L3MBTL1 inh-1 8%.
`COc1ccc(NC(=O)CN(C)C(=O)c2cc3c(s2)CCC3)cc1` gave BAZ2B block 6.3µM*, JMJD2A Tudor 14µM*, G9a inh 13µM*, HP1b binding inh 13µM*, L3MBTL1 inh-1 3.2µM*, L3MBTL1 inh-2 0.75* and L3MBTL1 ctr 5%.
COc1cc(C(=O)NCCOc2cc(C)ccc2C(C)C)cc(OC)c1OC was read as BAZ2B block -10%, JMJD2A Tudor -15%, G9a inh 3% and HP1b binding inh 50%.
`COc1ccc(N2Cc3cccc(C(=O)NC(C)CCc4ccco4)c3C2=O)cc1` (configuration not stated) gave BAZ2B block 35µM*, JMJD2A Tudor 45µM*, G9a inh inconclusive, HP1b binding inh inconclusive, L3MBTL1 inh-1 14µM*, L3MBTL1 inh-2 2.7* and L3MBTL1 ctr 9%.
COc1ccc2nc(-n3c(O)c(C4=c5ccccc5=NC4=O)[nH]c3=S)sc2c1 was read as BAZ2B block 13µM*, JMJD2A Tudor inconclusive, G9a inh inconclusive, HP1b binding inh inconclusive, L3MBTL1 inh-1 3.2µM*, L3MBTL1 inh-2 3.4* and L3MBTL1 ctr inconclusive.
Screening Cc1ccccc1CN(C)C1CCN(C)CC1 returned BAZ2B block 15%, JMJD2A Tudor -1%, HP1b binding inh 35% and L3MBTL1 inh-1 -7%.
For CCOC(=O)C1=C(C)NC2=C(C(=O)C(C(=O)OC)C(C)C2)C1c1ccc(OC)c(O)c1 (configuration not stated) the results were BAZ2B block 5%, JMJD2A Tudor 39%, G9a inh 17%[0.0925 µM], HP1b binding inh 18% and L3MBTL1 inh-1 4%.
`O=[N+]([O-])c1ccc(/C=N/Nc2nc(N3CCCCC3)nc(N3CCCCC3)n2)cc1` gave BAZ2B block inconclusive, JMJD2A Tudor inconclusive, HP1b binding inh 3% and L3MBTL1 inh-1 6%.
`O=S1(=O)Nc2c(ccc3cccnc23)-c2ccccc21` gave BAZ2B block 6.3µM*, JMJD2A Tudor 5.6µM*, G9a inh -54%[59 µM], HP1b binding inh 29%, L3MBTL1 inh-1 11µM*, L3MBTL1 inh-2 3* and L3MBTL1 ctr 9.5µM*.
Screening CN(CCOCCOc1ccc(Cl)cc1Br)Cc1ccccc1 returned BAZ2B block 2%, JMJD2A Tudor 1%, G9a inh 37%, HP1b binding inh 34% and L3MBTL1 inh-1 14%.
Screening CNc1nc(C(=O)O)nc(N2CCOCC2)n1 returned BAZ2B block 11µM*, JMJD2A Tudor 4.5µM*, G9a inh 5.6µM*, HP1b binding inh -15%, L3MBTL1 inh-1 20µM*, L3MBTL1 inh-2 inconclusive and L3MBTL1 ctr inconclusive.
Screening Fc1ccc(OCCCCCCN2CCCC2)cc1 returned BAZ2B block 6%, JMJD2A Tudor -19%, G9a inh 0%[59 µM], HP1b binding inh 13% and L3MBTL1 inh-1 -6%.
S=c1[nH]nc(Nc2ccc(Cl)cc2)s1 was read as BAZ2B block inconclusive, JMJD2A Tudor -35%, HP1b binding inh 2% and L3MBTL1 inh-1 7%.
For COc1cc(CN(CC2CCCO2)C(=O)c2ccc(F)cc2)cc(OC)c1OC (configuration not stated) the results were BAZ2B block 0%, JMJD2A Tudor 0%, G9a inh 4%[59 µM] and HP1b binding inh 0%.
For Cc1ccc2[nH]c(CSc3nnc(NC(=O)c4ccc(Cl)cc4)s3)cc(=O)c2c1 the results were BAZ2B block 8%, JMJD2A Tudor -11%, G9a inh -2%[59 µM] and HP1b binding inh 12%[57 µM].
For CCCCNC(=O)CSc1ccc(S(=O)(=O)N2CCOCC2)cn1 the results were BAZ2B block -5%, JMJD2A Tudor -17%, G9a inh -46%[59 µM], HP1b binding inh 23% and L3MBTL1 inh-1 -2%.
For O=C(/C=C/c1ccco1)NC(=S)Nc1cccc([N+](=O)[O-])c1 the results were BAZ2B block inconclusive, JMJD2A Tudor inconclusive, G9a inh -42%[59 µM], HP1b binding inh -9%, L3MBTL1 inh-1 35µM*, L3MBTL1 inh-2 24* and L3MBTL1 ctr -1%.
For O=C(/C=C/c1ccc(O)c(O)c1)OC1C(O)CC(OC(=O)/C=C/c2ccc(O)c(O)c2)(C(=O)O)CC1O (configuration not stated) the results were BAZ2B block -10%, JMJD2A Tudor 22µM*, G9a inh 32µM*, HP1b binding inh 30%, L3MBTL1 inh-1 1µM*, L3MBTL1 inh-2 0.075* and L3MBTL1 ctr 7%.
`COc1cc(/C=C2\SC(=Nc3ccc(Cl)c(C(=O)O)c3)NC2=O)c(Br)c(Br)c1O` gave BAZ2B block 45µM*, JMJD2A Tudor 79µM*, G9a inh 32µM*, HP1b binding inh inconclusive, L3MBTL1 inh-1 32µM*, L3MBTL1 inh-2 3* and L3MBTL1 ctr inconclusive.
For Cc1ccc(/C=C2\SC(N3CCN(C(c4ccccc4)c4ccccc4)CC3)=NC2=O)o1 the results were BAZ2B block inconclusive, JMJD2A Tudor inconclusive, G9a inh 4.5µM*, HP1b binding inh -20%, L3MBTL1 inh-1 14µM*, L3MBTL1 inh-2 15* and L3MBTL1 ctr -2%.
`COc1ccc(CCNC(=O)CCc2cn(Cc3ccc(C)cc3)c3ccccc23)c(OC)c1OC` gave BAZ2B block inconclusive, JMJD2A Tudor inconclusive, G9a inh inconclusive and HP1b binding inh 10%.
For O=C1NC(=O)/C(=C/c2ccc(-c3cc(C(=O)O)ccc3Cl)o2)S1 the results were BAZ2B block -12%, JMJD2A Tudor -19%, HP1b binding inh 15%, L3MBTL1 inh-1 7.1µM*, L3MBTL1 inh-2 8.4* and L3MBTL1 ctr -6%.
